Data: article PMC11574364

What follows are sequences tested against IGF2BP3 (Homo sapiens, UniProt O00425) (assay: protein domain microarray probed with biotinylated miRNA; Domain array: 20 mM Tris-HCl pH 7.4, 200 mM KCl, 0.2 mM EDTA, 0.05% NP40, 2 ug/ul heparin, overnight 4 C. ORF array: PBS pH 7.0 with RNase inhibitor, 100 ng RNA; high values mean tight binding). Conditions: ssRNA.
IGF2BP3, sequence (O00425 1-176): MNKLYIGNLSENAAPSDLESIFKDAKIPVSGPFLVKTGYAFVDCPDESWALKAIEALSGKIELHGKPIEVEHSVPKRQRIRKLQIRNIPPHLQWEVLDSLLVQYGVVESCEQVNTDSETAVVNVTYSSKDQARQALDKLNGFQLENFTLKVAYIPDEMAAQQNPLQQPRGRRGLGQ

Row | Sequence | binding signal [fluorescence intensity]
1 | CAGUGCAAUGAUGAAAGGGCAU | 20.1 ± 2.45
2 | AGAGGUAGUAGGUUGCAUAGUU | 46.2 ± 3.19
3 | UGAGGUAGUAGGUUGUGUGGUU | 36.9 ± 7.82
4 | UGAGGUAGUAGGUUGUAUGGUU | 22.9 ± 3.19

What follows are sequences tested against T1, NCBP2L (Homo sapiens, UniProt A6PVI3) in the same assay as above. Conditions: ssRNA.
T1 sequence: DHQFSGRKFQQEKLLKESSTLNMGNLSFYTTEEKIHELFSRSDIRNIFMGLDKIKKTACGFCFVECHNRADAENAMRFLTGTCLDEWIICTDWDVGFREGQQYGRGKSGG

Row | Sequence | binding signal [fluorescence intensity]
5 | CAGUGCAAUGAUGAAAGGGCAU | 162 ± 7.95
6 | AGAGGUAGUAGGUUGCAUAGUU | 202 ± 9.81
7 | UGAGGUAGUAGGUUGUGUGGUU | 239 ± 6.08
8 | UGAGGUAGUAGGUUGUAUGGUU | 180 ± 10.2
9 | UAGCUUAUCAGACUGAUGUUGA | 43.9 ± 1.85
10 | UGAGGUAGUAGGUUGUAUAGUU | 40.6 ± 4.36

The sequences below were run against hnRNP-I(1-2) (Homo sapiens, UniProt P26599) in the same assay as above. Conditions: ssRNA.
hnRNP-I(1-2), sequence (P26599 40-280): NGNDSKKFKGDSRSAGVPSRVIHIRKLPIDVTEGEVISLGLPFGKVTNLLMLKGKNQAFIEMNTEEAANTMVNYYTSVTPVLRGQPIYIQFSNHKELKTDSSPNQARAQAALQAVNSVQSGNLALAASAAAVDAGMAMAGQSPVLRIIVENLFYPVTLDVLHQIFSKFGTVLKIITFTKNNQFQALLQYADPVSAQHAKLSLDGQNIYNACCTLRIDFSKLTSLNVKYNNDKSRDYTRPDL

Row | Sequence | binding signal [fluorescence intensity]
11 | CAGUGCAAUGAUGAAAGGGCAU | 185 ± 5.4
12 | AGAGGUAGUAGGUUGCAUAGUU | 1010 ± 92.8
13 | UGAGGUAGUAGGUUGUGUGGUU | 994 ± 33.7
14 | UGAGGUAGUAGGUUGUAUGGUU | 911 ± 32.3
15 | UAGCUUAUCAGACUGAUGUUGA | 72.7 ± 35.4
16 | UGAGGUAGUAGGUUGUAUAGUU | 293 ± 83.2
